Here are results for 40 molecules from PubChem BioAssay (NCI).

About 83,000 compounds went through this panel and 20% of them were active in at least one assay; those are over-represented in the sample as a whole.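 96-well plates, one dose, 48 hours. Percent growth reported; active if below 10.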 Active and inactive are the calls of the source.

The assay relates to SW-620 colon. The assay is described as follows: NCI-60 one-dose screen, 48 h (100 = growth as untreated, 0 = no growth, -100 = all killed). The settings on record: 10 µM unless noted. The protocol:
Growth inhibition of the SW-620 human tumor cell line is measured as a screen for anti-cancer activity. Cells are grown in 96 well plates and exposed to the test compound for 48 hours. Compounds are tested at a single concentration, which is 10^-5 M for most compounds. The reported endpoint is percent growth (GI% or GIPRCNT), where numbers from 0 - 100% represent growth inhibition, and numbers from -100% - 0 represent cell death. For example, a value of 40 represents 60% growth inhibition. A value of 0 means no net growth occurred over the course of the experiment. A value of -40 indicates 40% of cells at the beginning of the experiment died by the end of the experiment. A value of -100 means all cells are dead at the end of the experiment.
NCI-60 Human Tumor Cell Lines Screen was performed using the standard one-dose NCI protocol, which is described in more detail at https://dtp.cancer.gov/discovery_development/nci-60/default.htm.
Compounds with GIPRCNT values below 10 were considered active. Activity score was based on GIPRCNT using the following formula: […]
Score is 0 for GIPRCNT values of 100 or above, 50 for GIPRCNT values of 0, and 100 for GIPRCNT values of -100.
For the molecule `N#Cc1nc2c(S(=O)(=O)c3ccc(Cl)cc3)c(N)n(Nc3cccc(Cl)c3)c2nc1C#N`, the growth is 35.9% (inactive).
As for `COc1cccc(-c2nc3sccn3c2-c2ccnc(NCCNS(=O)(=O)c3cccc(F)c3)c2)c1`, the figure is 51.9% (inactive).
Regarding `Cc1cc(=O)[nH]c(N=Nc2c(O)[nH]c3ccccc23)n1`, the growth was 110% (inactive).
In the case of `COc1ccc(C(=O)/C=C/c2c(C(F)(F)F)nc3sccn23)cc1OC` it was 10.4% (inactive); in that of `O=C1NC(=Nc2ccc(Cl)cc2)S/C1=C\c1cn(-c2ccccc2)nc1-c1ccccc1`, 75.2% (inactive); in that of `NC(=O)c1ccc[n+](Cc2ccc(Cl)cc2Cl)c1`, 103% (inactive).
As for `NNC(=O)c1nc(N)n(-c2ccc(S(N)(=O)=O)cc2)n1`, the figure is 96% (inactive); as for `CCCCCCCOc1c(OC)cc(C2CC(=O)Nc3c2c(C)nn3-c2nc3ccccc3[nH]2)cc1OC` (stereo not given), 3.05% (active); as for `Cc1cc(C)c2c(-c3nnc(N)s3)cc(=O)oc2c1`, 98.2% (inactive).
On to `Cc1ccc(-c2c(-c3ccccc3)c(=O)oc3ccc(C)cc23)cc1`, for which the growth was 99.5% (inactive).
As for `COc1cc(-c2nc(N3CCN(C)CC3)c3ccccc3n2)cc(OC)c1OC`, the figure is 53.3% (inactive); as for `CNc1ccc(NC)c2c1C(=O)c1ccccc1C2=O`, 92.4% (inactive); as for `COC(=O)[C@]12CC[C@@H](C)[C@H](C)[C@@H]1C1=CC[C@@H]3[C@@]4(C)C(C=O)=C[C@@](C)(COC(C)=O)[C@@H]4C(=O)C[C@@]3(C)[C@]1(C)CC2`, 29.1% (inactive).
In the case of `CCOC(=O)C/C(C)=N\NC(=O)c1ccncc1`, the growth is 107% (inactive).
As for `C(=N\Nc1ncc(-c2cc3cc4c(cc3o2)OCO4)s1)/c1ccco1`, the figure is 2.26% (active).
For the molecule `CC1(C)CC(=O)C2=C(C1)N(c1ccc(OC(F)(F)F)cc1)C(N)=C(C#N)C2c1ccc(Cl)cc1` (stereo not given), the growth is 101% (inactive).
With `Cc1nc2ccccc2n1CC1NC(=O)NC1=O` (stereo not given), the growth was 97.6% (inactive).
With `c1cc2ccc3cc2cc1CNCCOCCNCc1ccc2ccc(cc2c1)CNCCOCCNC3`, the growth is 2.45% (active).
In the case of `O=C(Nc1ccc(Cl)cc1)Nc1ccc(Cl)c(C(F)(F)F)c1` it was 5.74% (active); in that of `COc1ccc(/C=N/C2=C(C#N)C(c3ccc(OC)cc3)c3ccc4ccccc4c3O2)cc1` (stereo not given), 43.3% (inactive).
As for `COc1ccc(N=C(c2ccccc2)C2C(=O)c3ccccc3C2=O)cc1`, the figure is 71.4% (inactive).
Turning to `CCC1(C2CCCC2)NC(=O)NC1=O` (stereo not given), the growth was 104% (inactive).
As for `O=C(/C=C/c1ccco1)c1ccc(Nc2nc(Nc3ccc(F)cc3)nc(Nc3ccc(Cl)cc3)n2)cc1`, the figure is 84.4% (inactive); as for `c1coc(-c2c3ccc(=[N+]4CCCCC4)cc-3oc3cc(N4CCCCC4)ccc23)c1`, -80% (active); as for `O=C(/C=C/c1c(Cl)nc2sccn12)c1nccs1`, 77.8% (inactive).
As for `COc1ccc(-c2nc3sccn3c2-c2cc(-c3cc(OC)c(OC)c(OC)c3)on2)cc1`, the growth was 105% (inactive).
As for `N#Cc1c(-c2ccccc2)cc(-c2ccc(Nc3nc(Nc4ccc(F)cc4)nc(Nc4ccc(F)cc4)n3)cc2)nc1N`, the figure is 93.9% (inactive).
As for `N[C@@H](CCCCNCC(=O)O)C(=O)O`, the figure is 101% (inactive); as for `CN(C)CCNc1nc2ccccc2c2c1c1c(n2Cc2ccccc2)-c2ccccc2C1=O`, -92.8% (active).
On to `N#C/C(=C\c1ccc(-c2ccccc2F)o1)c1nc(-c2ccco2)cs1`, for which the growth is 96.1% (inactive).
As for `O=C(O)C1CCC(=O)N1C(=O)OCc1ccccc1` (stereo not given), the figure is 101% (inactive); as for `COCCc1ccc(OCC(O)CNC(C)C)cc1` (stereo not given), 105% (inactive).
As for `COc1ccc(-c2csc(C3=C(O)CN(C(C)C)C3=N)n2)cc1OC`, the growth is 104% (inactive).
For `CC1OC(O[C@H]2/C=C/C=C/C=C/C=C/C=C/C=C/C=C/[C@H](C)[C@@H](O)[C@@H](C)[C@H](C)OC(=O)CC(O)CC(O)CCC(O)C(O)CC(O)C[C@]3(O)C[C@H](O)C(C(=O)O)C(C2)O3)C(O)[C@H](N)C1O` (stereo not given in full), the growth was -24.9% (active).
In the case of `COC1=C(OC)C(=O)C(OC)=C(OC)C1=O` it was 101% (inactive); in that of `O=C(CSc1nccc(Nc2ccc(S(=O)(=O)Nc3nccs3)cc2)n1)c1ccc(F)cc1`, 99.6% (inactive); in that of `C[n+]1cc2cc(C(N)=O)[nH]c3c(=N)c(Cl)c(N)c1c23`, 30.8% (inactive).
With `O=c1[nH]nc(-c2ccccc2)c2c(-c3ccccc3)onc12`, the growth is 22.2% (inactive).
In the case of `COc1ccc(Nc2nnc(SCc3ccccc3F)s2)cc1` it was 109% (inactive); in that of `COc1ccc(C2C(c3nn[nH]n3)=C(N)Oc3c2ccc2ccccc32)cc1` (stereo not given), 29.3% (inactive).
